Source: publication PMC4336329 (PLoS ONE, 2015)
Screen size: about 310,000 compounds; about 2,200 (0.71%) showed an effect of 50% or more. The effect is printed as a negative number. This excerpt belongs to a sample that is enriched for strong results.

target: human ether-à-go-go-related gene (hERG) potassium channel (human, UniProt Q12809); test: primary screen, population patch clamp on CHO cells stably expressing hERG; higher = less effect of the substance
Experimental: Briefly, Chinese hamster ovary (CHO) cells stably expressing the hERG channel were dislodged from tissue culture flasks and dispensed into PPC plates. […] During the recording, background leak currents were estimated by a 100 ms step to -80 mV from an initial holding potential of -70 mV and subtracted from the subsequent current measurement. The campaign was conducted in two phases using slight differences in recording protocol. In the first phase, the initial voltage pulse used a 100 ms step to -30 mV from a holding potential of -70 mV, a 2 s conditioning step to +25 mV, and a 2 s test step to -30 mV. During the second phase of the screen, the potential during the conditioning step was raised to +45 mV. In both phases of the campaign, a secondary voltage pulse was applied using the same parameters as the second phase initial pulse. The initial and secondary pulses were applied in the absence of compound, and upon application of 1 μM and 10 μM test concentrations. Small molecule effects on hERG current density were quantified by […].

Sequence of human ether-à-go-go-related gene (hERG) potassium channel (Q12809 whole entry, looked up): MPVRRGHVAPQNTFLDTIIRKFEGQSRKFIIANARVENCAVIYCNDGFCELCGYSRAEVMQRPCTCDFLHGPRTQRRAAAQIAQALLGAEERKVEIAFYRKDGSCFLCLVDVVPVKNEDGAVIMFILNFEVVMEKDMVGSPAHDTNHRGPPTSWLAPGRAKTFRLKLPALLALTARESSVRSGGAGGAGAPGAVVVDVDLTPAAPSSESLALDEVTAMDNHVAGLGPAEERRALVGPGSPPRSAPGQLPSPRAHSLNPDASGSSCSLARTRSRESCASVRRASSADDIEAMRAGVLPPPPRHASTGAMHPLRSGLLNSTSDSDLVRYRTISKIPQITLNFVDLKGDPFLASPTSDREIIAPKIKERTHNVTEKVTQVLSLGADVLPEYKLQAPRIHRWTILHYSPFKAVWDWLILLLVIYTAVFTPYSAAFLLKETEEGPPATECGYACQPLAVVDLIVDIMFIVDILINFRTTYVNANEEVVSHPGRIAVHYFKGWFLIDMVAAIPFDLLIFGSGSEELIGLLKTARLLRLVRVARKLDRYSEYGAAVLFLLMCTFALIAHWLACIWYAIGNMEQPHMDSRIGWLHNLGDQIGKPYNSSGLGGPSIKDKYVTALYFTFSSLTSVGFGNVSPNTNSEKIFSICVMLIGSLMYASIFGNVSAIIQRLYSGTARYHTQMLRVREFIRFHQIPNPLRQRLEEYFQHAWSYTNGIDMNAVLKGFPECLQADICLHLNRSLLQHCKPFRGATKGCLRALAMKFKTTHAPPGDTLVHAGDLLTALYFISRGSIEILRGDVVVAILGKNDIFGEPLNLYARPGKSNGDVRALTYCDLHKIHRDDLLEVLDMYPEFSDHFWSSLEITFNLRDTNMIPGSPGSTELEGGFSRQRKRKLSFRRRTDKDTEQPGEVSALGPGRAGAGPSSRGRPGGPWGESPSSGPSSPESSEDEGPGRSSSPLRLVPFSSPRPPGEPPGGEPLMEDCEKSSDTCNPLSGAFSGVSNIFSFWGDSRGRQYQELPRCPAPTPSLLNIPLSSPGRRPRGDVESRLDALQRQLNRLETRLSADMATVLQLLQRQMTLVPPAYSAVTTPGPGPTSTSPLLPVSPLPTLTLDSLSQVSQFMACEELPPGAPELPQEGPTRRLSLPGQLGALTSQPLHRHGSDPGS

| SMILES | hERG current change (%, negative = inhibition) at 1uM [%] |
| --- | --- |
| COc1ccccc1N1CCN(C(=O)Nc2ccc([N+](=O)[O-])cc2)CC1 | -10.6 |
| CN1CCCN(C(=O)c2ccc(Br)s2)CC1 | 1.6 |
| N#Cc1ccc(-c2ccc(OCC(O)CN3CCCCC3)cc2)cc1 (stereo not shown) | -52.1 |
| Nc1nc(CSc2nnnn2-c2ccc(Cl)cc2)nc(N2CCOCC2)n1 | 11.5 |
| Cc1ccc(NC(=O)CCN2CCN(C/C=C/c3ccccc3)CC2)cc1C.Cl | -53.2 |
| CCn1ccnc1CN1CCC(n2nccc2NC(=O)CCc2ccccc2)CC1 | 15.9 |
| CCOc1ccc(C(=O)NC2CC3CCCC(C2)N3Cc2ccccc2)cc1 (stereo not shown) | -20.4 |
| COc1ccc(-c2cc(C(F)(F)F)n3nc(C(=O)N4CCCCC4)cc3n2)cc1 | 4.13 |
| Cc1cccc(CN2C[C@]34C=C[C@@H](C[C@@H]3S2(=O)=O)O4)c1 | 10.3 |
| S=C(Nc1ccc(Cl)cc1Cl)Nc1ccccc1Oc1ccccc1 | 12.4 |
| CCCCCCC(O)(CCN1CCCCC1)c1ccccc1.Cl (stereo not shown) | -17.1 |
| CC(=O)c1ccc(N2CCN(CC(=O)Nc3ccccc3C(=O)NC3CC3)CC2)c(F)c1 | -5.91 |
| O=C(CN1C(=O)c2cccc3cccc(c23)C1=O)NCCCO | 9.32 |
| CCN(CC)c1ccc(/C=N/N2CCN(Cc3ccccc3)CC2)c(O)c1 | -0.743 |
| O=C(CSc1ccc(Cl)cc1)Nc1nnc(-c2ccco2)o1 | -1.41 |
| Cc1cccc(Nc2nc(N)nc(CN3CCN(C)CC3)n2)c1 | -5.33 |
| CCC(=O)N1CCN(c2ccc(Cl)cc2NC(=O)c2ccc([N+](=O)[O-])o2)CC1 | 0.198 |
| COc1ccc2c(CN3CC=C(c4ccccc4)CC3)cc(=O)oc2c1 | 13.1 |
| CC(O)C[NH+]=c1cc(-c2ccccc2)oc2ccc(Cl)cc12.F[B-](F)(F)F (stereo not shown) | -57 |
| CC(C)c1ccc(/C=C(\NC(=O)c2ccccc2)C(=O)NCCCn2ccnc2)cc1 | -63.2 |
| S=C(Nc1ccccc1Cl)N1CCC(c2ccccc2)C1 (stereo not shown) | -6.92 |
| O=C(NCCCCc1ccccc1)Nc1cccc(F)c1 | 4.51 |
| O=C(CCCC(=O)NCC1CCCO1)NCC1CCCO1 (stereo not shown) | 3.68 |
| COc1cc2c(cc1OC)C(C)N(CCc1ccc(Cl)cc1)CC2.O=C(O)/C=C\C(=O)O (stereo not shown) | -39.9 |
| O=C1CCC(/C=C/c2ccccc2)=NN1Cc1ccc(Cl)c(Cl)c1 | 2.78 |
| Cc1ccc(F)cc1NC(=O)CN1CCN(Cc2ccccc2)CC1 | -16.8 |
| Cc1ccc(OCCN2CCNCC2)c([N+](=O)[O-])c1.O=C(O)C(=O)O | 17.4 |
| O=C(O)CN1CCN(c2ncc(C(F)(F)F)cc2Cl)CC1 | 12.6 |

| SMILES | hERG current change (%, negative = inhibition) at 1uM [%] |
| --- | --- |
| Clc1ccc(CSc2nnc(-c3cccnc3)n2Cc2ccco2)c(Cl)c1 | -42.3 |
| Cc1cc2oc(=O)cc(CN3CCN(Cc4ccccc4)CC3)c2cc1Cl | 0.748 |
| Cc1sc2ncnc(SCC(=O)N3CCN(C(=O)c4ccco4)CC3)c2c1C | -67.3 |
| O=C(c1ccc2c(c1)OCCO2)C1CCN(C(=O)c2ccc(F)c(F)c2)CC1 | 2.71 |
| O=C(NCC1CCN(C(=O)c2ccc([N+](=O)[O-])cc2)CC1)c1ccc([N+](=O)[O-])cc1 | -74.6 |
| CCCCN(C(=O)c1ccc(C)c(S(=O)(=O)N2CCOCC2)c1)c1c(N)n(CC(C)C)c(=O)[nH]c1=O | -57.9 |
| O=C(c1ccccc1)C1CCN(CC(=O)N2CCN(c3ccccc3)CC2)CC1 | 10.9 |
| O=C(O)c1cccc(N=NN2CCCCCC2)c1 | 8.11 |
| CCOc1ccc(Br)cc1C1C(C(=O)OC)=C(N)Oc2cc(N(C)C)ccc21 (stereo not shown) | 16.6 |
| Cl.O=C1Cc2ccccc2Sc2cc(OCCCN3CCCCC3)ccc21 | -29.1 |
| O=C(Nc1ccccc1N1CCN(C(=O)c2ccccc2)CC1)c1ccccc1Cl | -29.8 |
| CCc1ccc(CN2CCN(Cc3ccc(SC)cc3)CC2)cc1.O=C(O)C(=O)O | -27.1 |
| COc1ccc(CCNC(=O)C(=O)Nc2ccc3c(c2)OCCO3)cc1OC | 14.4 |
| Cc1ccc(C(=O)N/C(=C\c2cccs2)C(=O)N2CCCCCC2)cc1 | -19.3 |
| O=c1[nH]ncn1-c1ccccc1C(F)(F)F | 10.3 |
| Nc1[nH]c(N=NC(=O)c2ccccc2)c2ccccc12 | 10.1 |
| CCCCNc1ccccc1C(=O)OCC(=O)Nc1ccc(S(N)(=O)=O)cc1 | 0.586 |
| COC(=O)c1cc(Br)c(=O)n(-c2ccc(F)cc2)c1 | -70.1 |
| COC(=O)C1=C(O)C(C(=O)OC)C(c2ccc(C)cc2)C(C#N)(C#N)C1c1ccc(C)cc1 (stereo not shown) | 6.75 |
| COC(=O)c1ccc(NC(=S)NC(=O)c2cc(-c3ccccc3)nc3ccccc23)cc1 | 9.36 |
| Cl.O=C(CN1CCN(C2CCCCC2)CC1)Nc1ccccc1-c1ccccc1 | -70 |
| Cc1ccc2oc(C(=O)NCC3CCOCC3)c(C)c2c1 | 10.3 |
| COc1ccc(OC)c(NC(=O)C2CCN(c3cc(-c4ccccc4)nc4ncnn34)CC2)c1 | -2.67 |
| Cc1ccc(COC(=O)c2cc(S(=O)(=O)N3CCCCC3)ccc2N2CCOCC2)cc1 | -1.22 |
| COC(=O)c1scc(C)c1S(=O)(=O)Nc1ccc(C)cc1 | 12.7 |
| CC1CCN(C(=O)COC(=O)C23CC4CC(CC(O)(C4)C2)C3)CC1 | 18.8 |
| O=C(CN(c1ccc([N+](=O)[O-])cc1)S(=O)(=O)c1ccccc1)N1CCCCC1 | -0.85 |
